Hit rate of the full screen: of about 420,000 compounds, about 64,000 (15%) were called active. Another 27% or so got no clear call; they are omitted. Only a sample is shown. A number with no mark means an inactive call. The call rests on the fitted dose curve; in most records, active means well fitted inhibition curve with a large enough effect; inconclusive means small, poorly fitted or top-dose-only effect; inactive means flat fitted curve, though single readings scatter.
On the % scale 0 is the no-effect control and ±100 the full control effect; potency means the concentration at half of the fitted maximal effect.

The assay is described as follows: qHTS for Inhibitors of human tyrosyl-DNA phosphodiesterase 1 (TDP1): qHTS in cells in absence of CPT. Further: nearly all actives have a fitted effect of over 55% in size. Particulars: DT40 Tdp1-/- hTDP1 cells, no CPT, ATP luminescence, 48 h; activity change, negative = growth inhibition: at 46.2 µM (top of the series). In short, it runs like this: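 DT40 Tdp1-/-;hTDP1 cells, no CPT (DMSO vehicle only), 400 cells/well; compounds pin-transferred; ≥48 hr, 37 °C; CellTiter-Glo 30 min RT dark, luminescence read.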
For orientation: Quantitative high-throughput screening tests each substance at several concentrations.
As for `COc1cccc(Nc2ncc3ncc(=O)n(C4CC4)c3n2)c1`, the Potency was 11.6 µM (active). For `Nc1ncc(S(=O)(=O)Nc2ccc(OC(F)(F)F)cc2)cn1`, the “activity change, negative = growth inhibition” value was -22.8%. With `Cc1nn(C(C)C(=O)NCCc2ccccc2)c(=O)c2c1sc1ccccc12` (stereo not drawn), the Potency was 16.4 µM (active).

As for `O=C(NCc1ccccc1Cl)C(=O)NCC1CCCN1S(=O)(=O)c1cccs1` (stereo not drawn), the Potency result is “inactive”. Still for that read-out and setting: in the case of `CCn1c2c(c(=O)n3ncc(C(=O)N4CCN(c5ccccc5)CC4)c13)CN(Cc1ccc(OC)cc1)CC2` it was 16.4 µM (active). Take `COc1ccc(S(=O)(=O)N2CCCC(C(=O)NCCCn3ccnc3)C2)cc1OC` (stereo not drawn): the “activity change, negative = growth inhibition” value is -13.3%. In the case of `COc1cccc(COc2ccc(N(C)S(=O)(=O)c3ccccc3)cc2)c1`, the Potency was 16.4 µM (active). Regarding `CCOc1ccc2nc(NCCNC(=O)C(C)(C)C)c(C)cc2c1`, the “activity change, negative = growth inhibition” value was 3.35%. Same read-out and setting: the figure for `COc1ccc(S(=O)(=O)Nc2ccc(F)cc2)c(C)c1C` is -21.2%. Take `CC(=O)OC[C@H]1O[C@@H](O[C@H]2[C@H](O)[C@@H](OC(=O)c3ccccc3C(=O)O)[C@H](O)O[C@@H]2COC(C)=O)[C@H](O)[C@@H](OC(=O)c2ccccc2C(=O)O)[C@@H]1O`: the “activity change, negative = growth inhibition” value is -0.0815%. Turning to `CCN(CC)C(=O)C1=C(C)N(Cc2ccc(OC)cc2)C(=O)C(CC(=O)NCc2ccco2)C1` (stereo not drawn), the “activity change, negative = growth inhibition” value was -23.8%. Same read-out and setting: in the case of `CC1=C(C(=O)N(C)C)CC(CC(=O)NCCN2CCOCC2)C(=O)N1Cc1ccccc1` (stereo not drawn) it was 8.06%. `CCCC(=O)Nc1ccc2c(c1)nc1n2CCSC1`: the “activity change, negative = growth inhibition” value was -2.08%.

For the compound `FC(F)(F)c1cc(-c2ccco2)nc(N2CCOCC2)n1`, the “activity change, negative = growth inhibition” value was -20.7%. On to `COc1ccc2c(C)cc3nnnn3c2c1`, for which the “activity change, negative = growth inhibition” value was -26.4%. Same read-out and setting: the figure for `O=C(Nc1ccc(Cl)cc1)c1cc2nc(C3CC3)cc(C(F)(F)F)n2n1` is -8.12%; for `COc1ccc(C(=O)NCc2nnc(SCC(=O)Nc3cccc(OC)c3)o2)cc1` it is -7.64%; for `COc1ccccc1NC(=O)CSc1nnc(CNC(=O)c2ccccc2F)o1` it is 22.7%. For `CCOC(=O)c1c(C)oc2cc(Sc3ccccc3)c(O)c(O)c12`, the Potency is 25.9 µM (active). On to `C(=Nc1ccc(/C=C/c2ccnc3ccccc23)cc1)Nc1ccc(/C=C/c2ccnc3ccccc23)cc1`, for which the Potency was 8.91 µM (active).

For `O=C(Nc1ccccc1C(=O)NCC1CCCO1)c1ccccc1F` (stereo not drawn), the “activity change, negative = growth inhibition” value was 12%. On the same count and under the same terms, in the case of `CNC(=O)CN1C(=O)NC(c2ccccc2)(c2ccccc2)C1=O` it was -5.71%; in that of `COc1ccc(CN2C(=O)C(CC(=O)NCc3cccc4ccccc34)CC(C(=O)N3CCOCC3)=C2C)cc1` (stereo not drawn), -25.6%; in that of `CCN(CC)C(=O)C1=C(C)N(Cc2ccc(F)cc2)C(=O)C(CC(=O)NC2CCCC2)C1` (stereo not drawn), -27.4%.

Consider `COc1ccc(C(=O)N2CCC3(CCCN(C(c4ccccc4)c4ccccc4)C3)CC2)cc1`, for which the “activity change, negative = growth inhibition” value was -2.93%. Same read-out and setting: the figure for `COC(=O)c1cccc(-n2[nH]nnc2=S)c1` is -16.2%. On the same count and under the same terms, in the case of `COc1c(C(=O)N2CCCC2)ccc2ccccc12` it was -25.1%; in that of `Cc1c(OC(C)C(=O)N[C@@H](Cc2ccccc2)C(=O)O)ccc2c3c(c(=O)oc12)CCCC3` (stereo partly drawn), 2.69%; in that of `O=S(=O)(Nc1cc(Cl)ccc1N1CCOCC1)c1ccccc1Cl`, -1.88%. Turning to `CCCCn1nnnc1C(c1ccccc1)N1CCN(c2ccccc2OC)CC1` (stereo not drawn), the Potency is 20.6 µM (active).

For `CC(=O)N/C(=C\c1ccc(F)cc1)C(=O)NC(Cc1ccccc1)C(=O)O` (stereo not drawn), the “activity change, negative = growth inhibition” value is 8.07%. As for `Cc1ccc(CCCOC(=O)C[N+]2(C)CCCC2)cc1`, the “activity change, negative = growth inhibition” value is -12.4%.

Turning to `CCOc1ccc(NC(=O)c2c(NC(=O)Cc3ccccc3)sc3c2CCC(C)C3)cc1` (stereo not drawn), the Potency was 20.6 µM (active). For `COc1ccc(CN2CC(C(=O)NC3CCCCC3)CC2=O)cc1` (stereo not drawn), the “activity change, negative = growth inhibition” value was 14.2%. On the same count and under the same terms, the figure for `CC(C)(C)NC(=O)NC(=O)COC(=O)Cc1c(F)cccc1Cl` is 0.186%; for `C=CCn1c(SCC(=O)NC23CC4CC(CC(C4)C2)C3)nc(O)cc1=O` it is 4.5%. On the same count and under the same terms, the figure for `COc1ccccc1CNC(=O)COC(=O)c1cccs1` is -1.27%. Same read-out and setting: the figure for `Cc1cc(SCC(=O)NCCN2C(=O)CSC2=O)nc2ccccc12` is -20.3%; for `CCOCCCNC(=O)C(NC(=O)c1ccc(=O)[nH]c1)c1ccc(C)cc1` (stereo not drawn) it is -13.8%; for `Cc1ccc(C)c(NC(=O)C(c2ccccc2)N2CCN(CC(=O)NC3CC3)CC2)c1` (stereo not drawn) it is 1.95%.

In the case of `O=C1CN(C(=O)COC(=O)C2CC(=O)N(Cc3ccco3)C2)c2ccccc2N1` (stereo not drawn), the “activity change, negative = growth inhibition” value is -19.4%. Still for that read-out and setting: in the case of `Cc1[nH]c2ccccc2c1/C=N/NC(=O)CNC(=O)c1ccc2c(c1)OCO2` it was -24.4%. The same measure, in the same setting: the figure for `O=C(CSc1ncccn1)NC(=O)NCc1ccccc1` is -8.73%. With `CCOC(=O)Nc1sc(C(=O)N(C)C)c(C)c1C(=O)OCC`, the “activity change, negative = growth inhibition” value is -18.5%. Still for that read-out and setting: in the case of `Cc1ccc(S(=O)(=O)Nc2nc3ccccc3nc2N2CCc3ccccc3C2)cc1` it was -23.2%. Still for that read-out and setting: in the case of `COCCC(=O)N1CCC(Oc2ccc(C(=O)NCc3ccon3)cc2)CC1` it was -24.7%; in that of `CC1CCN(c2ccc(S(=O)(=O)Nc3cc(C(=O)O)cc(C(=O)O)c3)cc2[N+](=O)[O-])CC1`, 4.27%. As to `CCc1cccc(C)c1NC(=O)COC(=O)CNC(=O)c1cccs1`, the “activity change, negative = growth inhibition” value is 1.78%.

For `CC(C)CC1C(=O)N(Cc2cn(Cc3ccco3)nn2)CCS(=O)(=O)N1Cc1ccc(-c2ccc(Cl)c(Cl)c2)cc1` (stereo not drawn), the Potency was 20.6 µM (active). The same measure, in the same setting: the figure for `COc1ccc(N2CCN(c3nc(-c4ccccc4F)nc4ccccc34)CC2)cc1` is 16.4 µM (active); for `Cn1c(Cc2cccc3ccccc23)nnc1SCC(=O)N1CCN(c2cccc(Cl)c2)CC1` it is 23.1 µM (active). With `CCOc1ccc(Oc2nc(C)cc(OC)n2)nn1`, the “activity change, negative = growth inhibition” value was -5.71%.

On to `O=[N+]([O-])c1ccc(CN2CC(N3CCC(c4ccccc4)CC3)CS2(=O)=O)cc1` (stereo not drawn), for which the Potency is 23.1 µM (active).

These data come from PubChem BioAssay AID686978 (National Center for Advancing Translational Sciences (NCATS), 2013).
